Test results from PubChem BioAssay AID1851 (National Center for Advancing Translational Sciences (NCATS), 2009).
Several values for one entry are separate records, joined by “and”; a condition that tells them apart may be missing. Equal entries are not always repeated. Screen size: about 16,000 compounds; about 5,700 (36%) were called active. About 24% were inconclusive and are not listed. The call rests on the fitted dose curve; in most records, active means well fitted curve in the direction sought with a large enough effect; inconclusive means small, poorly fitted or top-dose-only effect, or effect the other way; inactive means no such curve, though single readings can be large or run the other way. Some of the results follow.

What follows are compounds tested against Cytochrome P450 1A2 (Homo sapiens) (UniProt P05177) (assay: Cytochrome panel assay with activity outcomes). Conditions: recombinant CYP, pro-luciferin dealkylation, luminescence, p450-cyp1a2; series mostly up to 57.1 µM.
Sequence of Cytochrome P450 1A2 (Homo sapiens) (P05177 whole entry, looked up): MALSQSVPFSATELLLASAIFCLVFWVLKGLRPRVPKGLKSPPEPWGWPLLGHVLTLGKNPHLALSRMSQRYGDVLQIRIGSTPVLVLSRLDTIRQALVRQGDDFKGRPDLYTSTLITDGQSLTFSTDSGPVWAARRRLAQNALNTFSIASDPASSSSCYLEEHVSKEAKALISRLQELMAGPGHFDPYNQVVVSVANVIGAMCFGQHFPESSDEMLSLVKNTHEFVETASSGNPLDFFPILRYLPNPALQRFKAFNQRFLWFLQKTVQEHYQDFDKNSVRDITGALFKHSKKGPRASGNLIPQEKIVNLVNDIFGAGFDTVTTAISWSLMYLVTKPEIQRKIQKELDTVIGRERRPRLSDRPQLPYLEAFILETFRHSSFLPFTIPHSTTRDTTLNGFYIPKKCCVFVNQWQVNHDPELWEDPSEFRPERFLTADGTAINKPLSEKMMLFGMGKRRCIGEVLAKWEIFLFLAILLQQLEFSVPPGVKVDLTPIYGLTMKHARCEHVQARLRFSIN
On the % scale 0 is the no-effect control and ±100 the full control effect.

Row | SMILES | AC50 | activity, negative = inhibition
1 | Cc1cccc(C)c1OCC(O)CNC(C)(C)C (stereo not given) | inactive | 
2 | COc1cc2c(CCNC(C)=O)c[nH]c2cc1Cl | 126 nM (active) | 
3 | Nc1nc2c(ncn2COCCO)c(=O)[nH]1 | inactive | 
4 | O=[N+]([O-])c1ccc2c(c1)S(=O)c1ccccc1-2 (stereo not given) | 200 nM (active) | 
5 | Nc1ccc(C(=O)NCC(=O)O)cc1 | inactive | 
6 | S=C(NCc1ccccn1)Nc1cccc(Cl)c1 | 2820 nM (active) | 
7 | Nc1ccc(S(=O)(=O)NCc2nccs2)cc1 |  | -10.5% [at 2.29 µM] (inactive)
8 | CCCOc1ccc(/C=C/C(=O)Nc2ccc([N+](=O)[O-])cc2C)cc1 | inactive | 
9 | CCOC(=O)c1ccc(NC(=O)CC2NCCNC2=O)cc1 (stereo not given) | inactive | 
10 | CC(C)NC(=O)N1CCC2(CC1)CCN(C(=O)c1cccc(F)c1)CC2 | inactive | 
11 | Cc1cccc(/C=N\Nc2cn[nH]c(=O)c2Cl)c1 | 5010 nM (active) | 
12 | CCN(CC)C(=O)N1CCN(C)CC1 |  | -5.59% [at 25.6 µM] (inactive)
13 | Clc1ccccc1-c1nccc(-n2ccnc2)n1 | 158 nM (active) | 
14 | Cc1c(NC(=S)/C=C2\N(C)c3ccccc3C2(C)C)c(=O)n(-c2ccccc2)n1C | inactive | 
15 | COc1ccc2[nH]cc(CCNc3cc(-c4cccnc4)ncn3)c2c1 | 3160 nM (active) | 
16 | O=C(O)CSc1nc2ccccc2[nH]1 |  | -19.8% [at 11.4 µM] (inactive)
17 | COc1[nH]c2ccc(F)cc2c1C(=O)OCC1CCN(CCNS(C)(=O)=O)CC1 | inactive | 
18 | COC(=O)C/C=C\[C@@H](C)[C@@H](CO)NS(=O)(=O)c1ccc(C)cc1 |  | -0.334% [at 11.4 µM] (inactive)
19 | CCCCN(C)CCCNC(=O)CCn1nc(-c2ccccc2)ccc1=O | inactive | 
20 | CSC1=N/C(=C\c2ccc(Br)o2)C(=O)S1 | 3550 nM (active) | 
21 | COc1ccc2c(c1OC)C(=O)OC2[C@H]1c2c(cc3c(c2OC)OCO3)CCN1C (stereo not given in full) | inactive | 
22 | CCOC(=O)c1c(C)n(C)c2ccc(OC)c(NC(=O)CN3CCCCC3)c12 | 15800 nM (active) | 
23 | COc1ccccc1CCn1c(=O)c(-c2cccc(Cl)c2)nc2cncnc21 | 316 nM (active) | 

Row | SMILES | AC50 | activity, negative = inhibition
24 | Cc1cccc(NC(=S)NNC(=O)c2csc3c2CCCC3)c1 | 8910 nM (active) | 
25 | COC(=O)Cn1c(CN(Cc2ccccc2)Cc2ccccc2)nc2c1c(=O)[nH]c(=O)n2C | inactive | 
26 | Cc1c(C(=O)Nc2nccs2)sc2nc(-c3cccs3)cc(C(F)(F)F)c12 | 1580 nM (active) | 
27 | C[C@@H]1/C=C\CC(=O)OC[C@H](C)C(=O)N2CCC[C@@H]2C(=O)OC1 |  | -1.21% [at 11.4 µM] (inactive)
28 | CCC(=O)[C@@]1(C)[C@H](C)C[C@@H]2[C@@H]3CCC4=CC(=O)C=C[C@@]4(C)[C@H]3[C@H](O)C[C@]21C | inactive | 
29 | CC(=O)NC1=NC(=O)C(C)S1 (stereo not given) | inactive | 
30 | CCOCC(=O)Nc1cc(C(=O)Nc2cccc(C)c2C)ccc1Cl | 5010 nM (active) | 
31 | N#Cc1cc(-c2ccc(Cl)cc2)cnc1Sc1ccc(F)cc1 | 112 nM (active) | 
32 | O=C(Nc1cccnc1)c1ccc2snnc2c1 | 63.1 nM (active) | 
33 | N#CCSc1nc(N)c(C#N)c(C2CCCCC2)c1C#N | 10000 nM (active) | 
34 | CCOC(=O)c1ccc2nc(C)c(CCC(C)=O)c(Cl)c2c1 | 8910 nM (active) | 
35 | O=C(O)c1cccc(CN2CCCCC2)c1 |  | -16.7% [at 11.4 µM] (inactive)
36 | CCOC(=S)SCC(=O)O |  | -12.2% [at 11.4 µM] (inactive)
37 | CCN=C(Nc1ccc(Cl)cc1)c1cccnc1 | inactive | 
38 | CO[C@@H]1/C=C\O[C@]2(C)Oc3c(C)c(O)c4c(O)c(cc(O)c4c3C2=O)NC(=O)/C(C)=C\C=C/[C@H](C)[C@@H](O)[C@H](C)[C@H](O)[C@H](C)[C@H](OC(C)=O)[C@@H]1C |  | -9.97% [at 11.4 µM] (inactive)
39 | C=CCSC1=Nc2sccc2C2=NC(=O)CN12 | 1780 nM (active) | 
40 | CN1CCN(c2ncc3nc(-c4cc(F)cc(F)c4)c(=O)n(CCc4ccccc4)c3n2)CC1 | inactive | 
41 | CCCC(=O)NNC(=O)CCC(=O)NCc1ccccc1 | inactive | 
42 | COCCn1c(=O)c(-c2ccc(Cl)cc2)nc2cncnc21 | 200 nM (active) | 
43 | Cc1cccc(CNc2cc(-c3ccccc3CN(C)C)ncn2)c1 | 25100 nM (active) | 
44 | CS(=O)(=O)N1CCC2(CCCN(C(=O)Nc3cccc(F)c3)C2)CC1 | inactive | 
45 | CSc1nc(Sc2cccc(Cl)c2)c2ccccc2n1 | 355 nM (active) | 
46 | O=C(Nc1ncn[nH]1)c1ccc([N+](=O)[O-])cc1[N+](=O)[O-] | inactive | 

Row | SMILES | AC50 | activity, negative = inhibition
47 | O=C(CCNS(=O)(=O)c1cccs1)N1CCc2ccccc2C1 | 15800 nM (active) | 
48 | CCCNC(=O)OC[C@@H]1O[C@H](CCO/N=C\C[C@H]2C=C[C@H](OC(C)=O)[C@@H](COC(C)=O)O2)C=C[C@@H]1Oc1ccc(OC)cc1 |  | -4.67% [at 11.4 µM] (inactive)
49 | CCCC(=O)Nc1nc2nc(-c3ccccc3)cc(-c3ccccc3)n2n1 | 2510 nM (active) | 
50 | O=C(O)/C(=C\c1ccccc1)c1ccccc1 |  | -20.8% [at 11.4 µM] (inactive)
51 | O=C(c1cc(Br)ccc1O)c1cc(Br)ccc1O | 1000 nM (active) | 
52 | CCS(=O)(=O)NCCc1cc2ccc(C)cc2[nH]c1=O | 20000 nM (active) | 
53 | CO[C@H]1COC(=O)C/C=C\[C@H](C)[C@@H](NS(=O)(=O)c2ccc(C)cc2)COC(=O)C/C=C\[C@@H]1C |  | -4.23% [at 11.4 µM] (inactive) and -3.02% [at 11.4 µM] (inactive)
54 | O=c1c2ccc([N+](=O)[O-])c3cccc(c32)c2nc3ccccc3n12 | 3550 nM (active) | 
55 | O=C1C(SCCO)=C(SCCO)C(=O)c2ccccc21 | 631 nM (active) | 
56 | CCOc1ccc(OCC)c(-c2c(=O)n(OCc3ccc(C(C)(C)C)cc3)c3ccccc3[n+]2[O-])c1 | inactive | 
57 | Cc1ccc2cn[nH]c2c1NC(=S)NC(=O)c1ccccc1 | 10000 nM (active) | 
58 | C[C@@H](CCc1ccc(O)cc1)NCCc1ccc(O)c(O)c1 | inactive | 
59 | Clc1ccc(CSc2nnc(-c3cccnc3)o2)cc1 | 3550 nM (active) | 
60 | COc1ccc2c(Cl)c(C(=O)NCCCn3ccnc3)sc2c1Cl | 631 nM (active) | 
61 | CNc1nc(-c2ccccc2C)nc2ccccc12 | 501 nM (active) | 
62 | O=C1c2ccccc2CC[C@H]1CNCCc1ccc(O)cc1 | 20000 nM (active) | 
63 | COc1ccc(O[C@H]2C=C[C@@H](c3ccccc3)O[C@H]2CO/N=C2/[C@H]3O[C@@H]3[C@@H](O)[C@H]3[C@H]2CCn2c(=O)n(-c4ccccc4)c(=O)n23)cc1 |  | 12.3% [at 11.4 µM] (inactive)
64 | COc1cccc(-c2ccc3ncnc(N(C)Cc4ccco4)c3c2)c1 | 1260 nM (active) | 
65 | N#C/C(=C\c1cc([N+](=O)[O-])c(N2CCCCC2)cc1N1CCCCC1)c1nn(-c2ccccc2)c(N)c1C#N | inactive | 
66 | C[C@H](N)C(=O)OC(C)(C)Cc1ccc(Cl)cc1 | 631 nM (active) | 
67 | Cc1ccc(N(Cc2ccccc2)Cc2ccccc2)cc1 |  | -24.2% [at 2.29 µM] (inactive)
68 | O=C(O)c1ccccc1/C=N\N=C1c2ccccc2-c2ccccc21 | 316 nM (active) | 
69 | Cc1cccc(CSCCNC(=O)c2ccc(N(C)S(=O)(=O)c3ccccc3)cc2)c1 | inactive | 

Row | SMILES | AC50 | activity, negative = inhibition
70 | CCCn1c(C)nc2c(c1=O)c1nc3ccccc3nc1n2CCC1=CCCCC1 | 25100 nM (active) | 
71 | COc1ccc2[nH]cc(CCNc3ncnc4ccc(-c5cccnc5)cc34)c2c1 | 79.4 nM (active) | 
72 | NC(N)=NC(=O)c1nc(Cl)c(N2CCCCCC2)nc1N | 1000 nM (active) | 
73 | O=C(Cn1cnc([N+](=O)[O-])c1)NCc1ccc(F)cc1 | inactive | 
74 | Cc1ccc(C2C(C=Nc3c(C)n(C)n(-c4ccccc4)c3=O)=C(c3ccccc3)Oc3ccccc32)cc1 (stereo not given) | inactive | 
75 | CC(=O)N1CCc2cc(S(=O)(=O)CCC(=O)Nc3c(C)n(C)n(-c4ccccc4)c3=O)ccc21 | inactive | 
76 | Cc1cc(C(F)F)n2nc(C(=O)Nc3sc4c(c3C#N)CCC(C)C4)nc2n1 (stereo not given) | inactive | 
77 | CN(Cc1ccco1)c1ncncc1-c1ccc2c(c1)OCO2 | 200 nM (active) | 
78 | Cn1c(=O)c2[nH]c(CCCCc3nc4ccccc4[nH]3)nc2n(C)c1=O |  | -15.8% [at 11.4 µM] (inactive)
79 | Cc1nc(/N=C(\N)Nc2ccccc2)nc2ccccc12 | 5010 nM (active) | 
80 | COc1ccc2ccccc2c1/C=C\C(=O)c1ccccc1 | 3160 nM (active) | 
81 | CON1C(=O)C(=O)N(OC)C(C)(C)C1C (stereo not given) | inactive | 
82 | Cn1c(SCC(=O)NC2CC2)nnc1-c1cccc(NC(=O)c2ccccc2F)c1 | inactive | 
83 | CC(C(=O)Nc1ccccc1Sc1ccccc1)N(c1ccccc1)S(C)(=O)=O (stereo not given) | inactive | 
84 | Cn1c(SCC(=O)c2ccc3c(c2)Cc2ccccc2-3)nnc1-c1ccccc1 | 6310 nM (active) | 
85 | O=C(O)COc1c(Cl)cc(Cl)c2cccnc12 |  | -1.3% [at 2.29 µM] (inactive)
86 | Cc1ccccc1OCCCN1CCCC1 | inactive | 
87 | O=C(/C=C/c1ccco1)NC(=S)Nc1ccc(N2CCOCC2)c(Cl)c1 | inactive | 
88 | COc1ccc([C@@H](Nc2ncccn2)c2cc3c(cc2O)OCO3)cc1 |  | -14.3% [at 2.29 µM] (inactive)
89 | C=CCNC(=O)/C(=C\C=C\c1ccccc1)NC(=O)c1ccc(OCCCC)cc1 | inactive | 
90 | CCC(C)N1C(=O)C2C(C(=O)Nc3cccc(OC)c3)C3C=CC2(O3)C1C(=O)NC1CCCCC1C (stereo not given) | inactive | 
